Drawing on PubChem BioAssay (NCI), this text covers growth for 40 compounds.

Compounds without any hit were thinned out: in the full panel of roughly 83,000, 20% have a hit.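 96-well plates, one dose, 48 hours. Percent growth reported; active if below 10.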 Calls of active or inactive are those of the source.

The subject of the assay is SK-MEL-5 melanoma. The assay can be described thus: NCI-60 one-dose screen, 48 h (100 = growth as untreated, 0 = no growth, -100 = all killed). Conditions: 10 µM unless noted. The protocol: Growth inhibition of the SK-MEL-5 human tumor cell line is measured as a screen for anti-cancer activity. Cells are grown in 96 well plates and exposed to the test compound for 48 hours. Compounds are tested at a single concentration, which is 10^-5 M for most compounds. The reported endpoint is percent growth (GI% or GIPRCNT), where numbers from 0 - 100% represent growth inhibition, and numbers from -100% - 0 represent cell death. For example, a value of 40 represents 60% growth inhibition. A value of 0 means no net growth occurred over the course of the experiment. A value of -40 indicates 40% of cells at the beginning of the experiment died by the end of the experiment. A value of -100 means all cells are dead at the end of the experiment.
NCI-60 Human Tumor Cell Lines Screen was performed using the standard one-dose NCI protocol, which is described in more detail at https://dtp.cancer.gov/discovery_development/nci-60/default.htm.
Compounds with GIPRCNT values below 10 were considered active. Activity score was based on GIPRCNT using the following formula: […]
Score is 0 for GIPRCNT values of 100 or above, 50 for GIPRCNT values of 0, and 100 for GIPRCNT values of -100.
`CC1CC(=O)C2=C(C1)Nc1ccc(Br)cc1CC2c1c[nH]c2ccc(Br)cc12` (stereo not given): the growth is 66.1% (inactive).
Consider `NC(=O)c1ncn2c(=O)n(CCF)nnc12`, for which the growth was 92.5% (inactive).
For `CN1CCN(c2ccc(Nc3nc(NCCCNS(=O)(=O)c4cccc5ccccc45)c4sccc4n3)cc2)CC1` the value was -95.3% (active); for `COc1ccccc1N1CCN(C2=C(Cl)C(=O)c3ncccc3C2=O)CC1`, 96.4% (inactive).
Regarding `CC(Nc1c(C#N)cnc2ccc(-c3cncc(-c4n[nH]c(=O)o4)c3)cc12)c1ccccc1` (stereo not given), the growth is -84.8% (active).
Regarding `O=C(/C=C/Nc1ccc(S(=O)(=O)Nc2ncccn2)cc1)c1ccc(N=Cc2c(O)[nH]c3ccccc23)cc1`, the growth was 98.1% (inactive).
As for `O=C1Nc2ccc(F)cc2/C1=C\C(=O)c1ccc(NS(=O)(=O)c2ccccc2)cc1`, the growth was 97.3% (inactive).
For `C/C(=N\NC(=O)/C=C/CC(=O)O)c1nnn(-c2ccc([N+](=O)[O-])cc2)c1C` the value was 99.2% (inactive).
For `COc1ccc(/C=N/NC(=O)CSc2nc(-c3cnccn3)cc(-c3cccs3)c2C#N)cc1OC` the value was 34.8% (inactive).
For `COc1ccc(NC(=O)CCCCCCNC(=O)C(O)(O)C(F)(F)F)cc1` the value was 17% (inactive); for `CC(O)c1cccc(/C(N)=N/C(N)=N/c2nc3ccccc3s2)c1` (stereo not given), 83.4% (inactive).
In the case of `C=CCSC1=NC2C(N(CC)C(=O)N2CC)N1/N=C/C=C/c1ccccc1OC` (stereo not given), the growth is 65.5% (inactive).
As to `CCOP(=O)(OCC)OC[C@]12CC[C@@H](C)[C@H](C)C1C1=CC[C@@H]3[C@@]4(C)CCCNC(C)(C)[C@@H]4CC[C@@]3(C)[C@]1(C)CC2` (stereo not given in full), the growth is -8.29% (active).
For the compound `CCCCCN1C(=O)/C(=c2\sc3n(c2=O)C2C(NN=3)N(CC)C(=O)N2CC)c2cccc(C)c21` (stereo not given), the growth is 45.5% (inactive).
In the case of `CC(=O)Nc1nc(C)c(-c2csc(Nc3ccccc3)n2)s1`, the growth is 9.06% (active).
Regarding `COc1ccc(/C=N/NC(=O)CSc2nc(-c3cnccn3)cc(-c3cccs3)c2C#N)cc1`, the growth was 72.5% (inactive).
For `O=C(/C=C/C=C/c1csc(Br)n1)NO` the value was 96% (inactive); for `COc1ccc(CC(C)=C(c2ccc(OCCN3CCCC3)cc2)c2ccc(OCCN3CCCC3)cc2)cc1`, -96.1% (active); for `CCOC(=O)c1c(NCC(=O)Nc2cccc([N+](=O)[O-])c2)sc(C(C)=O)c1C`, -82.9% (active).
`CC1(C)CC[C@]2(C(=O)NCCCCCCN(CCCN)CCCN)CC[C@]3(C)C(=CC[C@@H]4[C@@]5(C)CC[C@H](O)C(C)(C)[C@@H]5CC[C@]43C)[C@@H]2C1`: the growth was 101% (inactive).
For the compound `CS(=O)(=O)c1nccc(-c2c(-c3cccc(OCc4ccc(Cl)c(C(F)(F)F)c4)c3)nc3sccn23)n1`, the growth is 97.2% (inactive).
As for `O=C(Nc1ccccc1)Nc1nc2ccc([N+](=O)[O-])cc2[nH]1`, the growth was 40.4% (inactive).
Regarding `CS(=O)(=O)c1ccc(/C(=N/N=C(N)N)c2ccc(Cl)cc2)cc1`, the growth is 92.2% (inactive).
For `CC(=O)N(O)CCCCCNC(=O)CCC(=O)N(O)CCCCCNC(=O)CCC(=O)N(O)CCCCCN(CCCCCCCCCC[P+](c1ccccc1)(c1ccccc1)c1ccccc1)CCCCCCCCCC[P+](c1ccccc1)(c1ccccc1)c1ccccc1` the value was -45.9% (active); for `COc1cc2cc(Oc3ccc(NC(=O)c4cc(C(F)(F)F)cc(C(F)(F)F)c4)cc3)c(C)nc2cc1OCCN1CCOCC1`, 14.6% (inactive).
For `FC(F)(F)c1cc(Br)cc(-c2cc(-c3ccc4c(c3)OCCO4)[nH]n2)c1` the value was 17.9% (inactive); for `CC[C@]12C=CCN3CC[C@]4(C(=C(C(=O)OC)C1)Nc1cc5c(cc14)[C@@H]1[C@H](O5)[C@@H](O)[C@@]4(CC)CC(C(=O)OC)=C5Nc6cc(O)ccc6[C@@]56CCN1C46)C32` (stereo not given in full), -41.5% (active); for `O=C(CSc1nc2ccccc2c(=O)n1-c1ccccc1)N/N=C/c1ccc(Oc2ccc(Br)cc2)cc1`, 59.1% (inactive).
For `Brc1cccc(-c2cc(-c3cnc4c(c3)OCCO4)n[nH]2)c1` the value was 24.2% (inactive); for `Cc1[nH]c(C(=O)Nc2ccccc2OCc2cccc(C(=O)NC3CCNC3)c2)c(Cl)c1Cl` (stereo not given), 97.6% (inactive); for `O=C(Nc1cccc(Cl)c1)Nc1nc2cc([N+](=O)[O-])ccc2o1`, 15.7% (inactive).
Regarding `Cc1[nH]c(C(=O)Nc2ccc(C(N)=O)cc2N2CCOC(C)C2)c(Cl)c1Cl` (stereo not given), the growth was 97.2% (inactive).
For `COc1ccc(C2CC(c3cccc(OCCCCOc4cccc(C5=NN(C(C)=O)C(c6ccc(OC)cc6)C5)c4)c3)=NN2C(C)=O)cc1` (stereo not given) the value was 11.8% (inactive).
Regarding `COc1ccc(C(=O)c2c(N)c(C#N)cn2-c2ccc(Cl)cc2Cl)cc1`, the growth is 98.7% (inactive).
As for `CCOC(=O)c1ccc(NC2=C(Cl)C(=O)c3nc(C)ccc3C2=O)cc1`, the growth was 63.6% (inactive).
For `COc1cc2oc(-c3cccc(NC(=O)[C@@H](N)C(C)C)c3)cc(=O)c2c(OC)c1OC`, the growth is 99.1% (inactive).
On to `Cn1ncc2c(C(=O)c3ccc(F)cc3)nc(C(C)(C)C)nc21`, for which the growth was 100% (inactive).
For `Cc1csc(/N=C(N)/N=C(\N)c2cccc(C#N)c2)n1` the value was 85.7% (inactive); for `COc1ccc(C(C)=C(c2ccc(OCCN3CCCCCC3)cc2)c2ccc(OCCN3CCCCCC3)cc2)cc1`, -92% (active); for `N#Cc1cccc(-c2cc(-c3ccc4c(c3)OCCO4)[nH]n2)c1`, 12.1% (inactive).
